The list is not random: actives were taken first. Their share in the collection is about 11%.
NPSR antag: blocks cAMP signaling of the human neuropeptide S receptor | Q6W5P4 | 220,000 tested, 1% active | CHO-NPSR cells, cAMP TR-FRET, antagonist mode | Potency, µM (series often up to 38.3 µM), without a hit: at the top dose activity change, negative = inhibition, most hits filed as inhibitors; active = well fitted curve in the direction sought with a large enough effect; inconclusive = small, poorly fitted or top-dose-only effect, or another doubt; inactive = no such curve, though single readings can be large; an effect the other way counts as inactive or inconclusive; note: potency is the fitted concentration of half-maximal effect; nearly all actives have a fitted effect of over 50% in size
IMPase cell inh: membrane-permeable compound that blocks inositol monophosphatase; CHO-M1 cells, IP1 accumulation, HTRF TR-FRET ratio; P97697; AID 901; inhibition (IP1 accumulation), % at 46.1 µM; 120,000 tested, under 10 active; active = well fitted curve in the direction sought with a large enough effect in the signal ratio, not every such curve was filed as active; inconclusive = small, poorly fitted or top-dose-only effect, or a change in a side signal; inactive = no such curve, though single readings can be large or run the other way; the % refers to the signal ratio;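 note: cells stimulated with carbachol in lithium chloride buffer; plate controls were DMSO basal wells for no effect and reference inhibitor wells for full effect; higher means more IMPase inhibition seen as more IP1 and lower FRET ratio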
Target sequence (P97697 whole entry, looked up): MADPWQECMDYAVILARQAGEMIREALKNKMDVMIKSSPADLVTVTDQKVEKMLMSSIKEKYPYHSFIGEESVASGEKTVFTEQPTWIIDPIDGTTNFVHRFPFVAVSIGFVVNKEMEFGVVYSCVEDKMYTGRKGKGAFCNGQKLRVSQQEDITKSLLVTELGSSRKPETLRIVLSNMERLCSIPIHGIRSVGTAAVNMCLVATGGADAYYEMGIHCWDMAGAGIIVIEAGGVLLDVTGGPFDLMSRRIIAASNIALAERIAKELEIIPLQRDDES
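Elevated IP1 in lysates lowers TR-FRET signal (665/620 ratio and 620 channel reported). Cells were CHO-M1, given carbachol (50 uM as added) plus 50mM LiCl, pH 7.4, 30 min, 37C; compounds titrated up to 46 uM; AC50 by Hill equation.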
PNC inhibitor: perinucleolar compartment assembly inhibition; 140,000 tested, 3.1% active; activity change (PNC), negative = inhibition, % at 10 µM; PC3M PTB-GFP, PNC prevalence imaging, 16 h; active compounds read low;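 active = readout at or below -70, meaning at least 70% loss of cells showing the perinucleolar compartment, a nuclear body marking cancer cells; inconclusive = readout between -30 and a set limit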;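 note: plate controls were DMSO wells for no effect and camptothecin positive control wells for full effect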
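Read-out is percentage of cells bearing a perinucleolar compartment, from automated 20x imaging of fixed, Hoechst-stained PC3M PTB-GFP cells. Cells were seeded 4 h, then exposed 16 h to compound (23 nl of library stock) in duplicate plates.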
ALDH1A1 inh: ALDH1A1 (human) enzyme inhibition. Potency, µM (highest dose often 75.3 µM), for inactives: at the highest dose activity, negative = inhibition, usual class: inhibitors. 220,000 tested, 7.3% active. Purified ALDH1A1, NADH fluorescence, propionaldehyde substrate. AID 1030;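 note: potency is the fitted concentration of half-maximal effect; plate controls were no enzyme wells and a reference inhibitor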
IMPase Li inh: membrane-permeable IMPase blocker, potentiated with lithium | AID 1457 | CHO-M1 cells, IP1 TR-FRET (IP-One), carbachol + lithium | Potency, µM (highest dose often 59.4 µM), inactives show at the top dose activity, negative = IMPase inhibition, hits mostly inhibitors | 210,000 tested, 0.35% active; active = well fitted curve in the direction sought with a large enough effect; inconclusive = small, poorly fitted or top-dose-only effect, or another doubt; inactive = no such curve, though single readings can be large; an effect the other way counts as inactive or inconclusive;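 note: IP1 builds up when IMPase is blocked and the TR-FRET signal falls; potency is the fitted concentration of half-maximal effect; plate controls were basal vehicle for no effect and high inhibitor control for full effect; nearly all actives have a fitted effect of over 50% in size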
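Steps: plate 2000 CHO-M1 cells per well and culture 16–30 h; add compound and lithium; incubate 30 min, 37C; add d2-IP1 tracer and Eu cryptate anti-IP1 antibody in lysis buffer; read after 10 min at room temperature.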
HPGD inh: inhibitors of human 15-hydroxyprostaglandin dehydrogenase (HPGD) | P15428 | purified HPGD, NADH fluorescence kinetic, PGE2 substrate | 150,000 tested, 4.3% active | AID 894 | Potency, µM, inactives show at the highest dose activity change, negative = inhibition, most hits filed as inhibitors; note: potency is the fitted concentration of half-maximal effect
Target sequence (P15428 whole entry, looked up): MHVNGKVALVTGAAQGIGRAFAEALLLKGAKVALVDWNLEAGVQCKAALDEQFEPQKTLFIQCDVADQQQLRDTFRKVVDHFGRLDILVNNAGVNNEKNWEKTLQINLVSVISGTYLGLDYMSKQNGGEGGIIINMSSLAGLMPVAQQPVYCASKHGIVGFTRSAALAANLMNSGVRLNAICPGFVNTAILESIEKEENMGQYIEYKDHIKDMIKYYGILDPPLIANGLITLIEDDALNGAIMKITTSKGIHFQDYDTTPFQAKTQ
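NADH formation kinetics: reaction with 30 uM PGE2 and 1 mM NAD+ (final), 20 nM enzyme, Tris-HCl pH 8 with Tween 20, after 15 min compound preincubation at room temperature. Fluorescence change, last versus first of five reads.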
Active calls of the source: *; ? = inconclusive; · = no result shown; [ ] = another dose, or the depositor's remark. Unless noted, calls come from the whole dose curve; as a rule, active = well fitted inhibition curve with a large enough effect (not every such curve was filed as active); inconclusive = small, poorly fitted or top-dose-only effect, or another doubt; inactive = no such curve, though single readings can be large or run the other way. Unless noted, % is set by controls: 0 for no effect and ±100 for the full control effect.

SMILES | NPSR antag | IMPase cell inh | PNC inhibitor | ALDH1A1 inh | IMPase Li inh | HPGD inh
COc1ccc(C2CC(c3c(-c4ccccc4)c4cc(Cl)ccc4[nH]c3=O)=NN2S(C)(=O)=O)cc1 (configuration not stated) | -23%[46.1 µM] | 2 | -13 | 0.4µM* | 30%[38.3 µM] | -7%
Cc1ccc(Cn2cc(SCC(=O)Nc3nccs3)c3ccccc32)cc1 | 10µM* | 15 | ? | ? | 37%[38.3 µM] | -18%
CCCC(=O)OCCNc1cc(Sc2nccn2C)c2nonc2c1[N+](=O)[O-] | 10µM* | · | -20 | ? | 21% | 28µM*
COc1ccc(NC(=O)C(OC(=O)c2ccc([N+](=O)[O-])o2)c2ccccc2)cc1Cl (configuration not stated) | -20% | 8 | 14 | 2.5µM* | 11% | -20%
O=C(CSc1ncccn1)N1CCc2ccccc2C1 | -21% | · | · | 3% | -7% | ·
Cc1ccc(S(=O)(=O)N2CCN(CC(=O)NC3CCCc4ccccc43)CC2)cc1C (configuration not stated) | ? | 10 | 36 | 0.45µM* | 21%[38.3 µM] | -10%
COc1ccc(N2C(=O)c3ccccc3C2=O)cc1 | 7% | · | · | 4% | 8% | ·
Cc1cc(=O)[nH]c(SCCOc2ccc3c(c2)CCC3)n1 | 7%[46.1 µM] | ? | 17 | 15% | -7%[38.3 µM] | -18%
CCC(C)/C(C)=N/NC(=O)c1ccc(COc2ccc(Cl)c(C)c2)cc1 (configuration not stated) | -21% | · | -134* | 13µM* | 7% | -15%
COc1ccc(CN(C)C(=O)CCl)cc1 | -11% | · | · | 0.5µM* | 19% | ·
COc1ccc2nc(Nc3nc(C)c(C(C)=O)s3)sc2c1 | ? | 13 | 45 | ? | 27%[38.3 µM] | ?
CC(C)OC(=O)CSc1nc2ccccc2s1 | -10%[46.1 µM] | 3 | -24 | 11µM* | 21%[38.3 µM] | 16µM*
CC(C)NS(=O)(=O)c1ccc(CCC(=O)Nc2ccc3c(c2)OCCO3)cc1 | 15% | 0 | -7 | -3% | 4% | -5%
COCC(=O)Oc1c(S(=O)(=O)c2ccc(C)cc2)c(C)nn1-c1ccccc1 | -8%[46.1 µM] | 4 | 9 | -10% | -2%[38.3 µM] | -23%
COc1ccc(CCNc2nc(-c3sc(C)nc3C)cs2)cc1OC | -19%[46.1 µM] | 9 | 17 | ? | 17%[38.3 µM] | -28%
Cc1cc(/C=C2/NC(=O)NC2=O)c(C)n1-c1ccncc1 | -30% | · | · | -6% | 12% | ·
COc1cc(C=O)ccc1OCCSc1ccc(Cl)cc1 | -21%[46.1 µM] | -7 | 68 | ? | -2%[38.3 µM] | 11µM*
Cc1ccc(OCC(=O)Nc2ccc(S(=O)(=O)Nc3onc(C)c3C)cc2)cc1 | -13%[46.1 µM] | -1 | 62 | 17% | -3%[38.3 µM] | -5%
O=C(COC(=O)Cc1ccc(Br)cc1)NC12CC3CC(CC(C3)C1)C2 | -11%[46.1 µM] | 0 | 0 | ? | -1%[38.3 µM] | -9%
CCOC(=O)C1=NN(C(=O)COc2ccccc2)C(O)(c2ccc(Cl)cc2)C1 (configuration not stated) | -3% | · | · | -1% | 4% | ·
CCOC(=O)c1sc(NC(=O)OC)c(C(=O)OC)c1C | -45% | · | · | 2% | 8% | ·
c1nc(N2CCC3(CC2)OCCO3)c2[nH]cnc2n1 | 12% | · | -113* | 15% | -2% | -5%
COc1ccc2c(c1)-c1nc(/N=C/c3cccc(OC)c3O)sc1CC2 | -10% | · | -23 | 11µM* | -1% | -17%
O=C(NCCCNCc1ccccc1)c1ccccn1 | -12%[46.1 µM] | -11 | -21 | 8% | -6%[38.3 µM] | -9%
Cc1ccc(NC2=C(NC(=O)c3ccccc3)C(=O)c3ccccc3C2=O)cc1Cl | -2% | 19 | -22 | 20µM* | 14% | 20µM*
CCN(CC)c1ccc(C(=O)OCC(=O)N(C)Cc2ccccc2)cc1 | -4% | · | · | ? | -4% | ·
O=C(Nc1cscc1S(=O)(=O)c1ccc(Cl)cc1)c1ccccc1Cl | -32% | · | · | · | · | ·
C/C(=N\NS(=O)(=O)c1ccc([N+](=O)[O-])cc1)c1cccs1 | -6% | · | · | 1% | 7% | ·

Screening results deposited in PubChem by National Center for Advancing Translational Sciences (NCATS).
